This note sets out measurements from article PMC5700166.

Common to all, as to experiment: protein-binding microarray (PBM); PBM: ~300 nM protein, 6 mM HEPES pH 7.8, 80 mM KCl, 0.5 mM EDTA, 0.5 mM EGTA, 6% glycerol, 35 ng/ul poly-dIdC, 1% milk, 1 h, room temperature; Ap Aiptasia and Nv Nematostella (sea anemones) / Co Capsaspora / Aq Amphimedon (sponge) / Dm Drosophila / Hu human; RHD is the Rel homology domain; high values mean tight binding
What all share (settings): dsDNA, one strand shown

One test addresses T1, GST-Ap-NF-kB RHD (Exaiptasia pallida (Aiptasia), UniProt A0A913YAJ5 2-422).
T1 sequence: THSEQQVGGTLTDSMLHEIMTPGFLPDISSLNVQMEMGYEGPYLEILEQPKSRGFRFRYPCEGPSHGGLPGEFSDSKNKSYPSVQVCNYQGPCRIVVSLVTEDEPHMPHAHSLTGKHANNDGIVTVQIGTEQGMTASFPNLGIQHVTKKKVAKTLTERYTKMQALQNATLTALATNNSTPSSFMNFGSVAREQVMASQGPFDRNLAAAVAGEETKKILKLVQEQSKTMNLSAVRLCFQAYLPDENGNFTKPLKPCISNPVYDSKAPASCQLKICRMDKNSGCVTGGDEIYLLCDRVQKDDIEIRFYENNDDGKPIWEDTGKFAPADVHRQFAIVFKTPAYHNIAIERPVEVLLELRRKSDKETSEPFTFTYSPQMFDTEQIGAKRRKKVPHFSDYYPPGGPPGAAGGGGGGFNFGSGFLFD

The target in test [1] is T2, GST-Nv-NF-kB (Cys allele) (Nematostella vectensis, UniProt E5G601 2-411).
T2 sequence: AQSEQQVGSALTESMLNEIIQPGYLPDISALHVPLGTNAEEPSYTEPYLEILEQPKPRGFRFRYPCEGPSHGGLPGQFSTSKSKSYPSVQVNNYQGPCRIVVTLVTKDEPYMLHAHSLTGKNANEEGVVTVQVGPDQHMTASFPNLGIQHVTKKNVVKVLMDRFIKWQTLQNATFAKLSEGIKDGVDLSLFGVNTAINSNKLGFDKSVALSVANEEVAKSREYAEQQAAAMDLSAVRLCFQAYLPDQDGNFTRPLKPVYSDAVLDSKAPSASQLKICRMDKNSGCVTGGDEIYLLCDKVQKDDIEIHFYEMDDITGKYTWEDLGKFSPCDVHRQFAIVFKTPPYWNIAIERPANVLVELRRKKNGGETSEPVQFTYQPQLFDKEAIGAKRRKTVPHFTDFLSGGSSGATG

Test [2] deals with T3, GST-Nv-NF-kB (Ser allele) (Nematostella vectensis, UniProt A7UNT2 2-411).
T3 sequence: T2 sequence with Q21R, C66S, S207N, E215Q, V217A, E225K, A268E, D399E

The target in the next test is T4, GST-Co-NF-kB (Capsaspora owczarzaki, UniProt F1ARL5 200-546).
T4 sequence: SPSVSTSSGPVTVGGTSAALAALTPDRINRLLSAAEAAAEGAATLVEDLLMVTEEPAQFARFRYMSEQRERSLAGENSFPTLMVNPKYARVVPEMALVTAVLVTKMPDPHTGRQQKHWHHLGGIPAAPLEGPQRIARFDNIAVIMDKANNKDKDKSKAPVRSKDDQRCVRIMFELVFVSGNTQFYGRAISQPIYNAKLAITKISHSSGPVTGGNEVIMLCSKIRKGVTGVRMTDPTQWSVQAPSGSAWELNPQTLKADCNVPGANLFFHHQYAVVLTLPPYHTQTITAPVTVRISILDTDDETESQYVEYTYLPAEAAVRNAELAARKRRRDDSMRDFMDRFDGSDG

In another test the target is T5, GST-Dm-Relish (Drosophila melanogaster, UniProt Q94527 99-473).
T5 sequence: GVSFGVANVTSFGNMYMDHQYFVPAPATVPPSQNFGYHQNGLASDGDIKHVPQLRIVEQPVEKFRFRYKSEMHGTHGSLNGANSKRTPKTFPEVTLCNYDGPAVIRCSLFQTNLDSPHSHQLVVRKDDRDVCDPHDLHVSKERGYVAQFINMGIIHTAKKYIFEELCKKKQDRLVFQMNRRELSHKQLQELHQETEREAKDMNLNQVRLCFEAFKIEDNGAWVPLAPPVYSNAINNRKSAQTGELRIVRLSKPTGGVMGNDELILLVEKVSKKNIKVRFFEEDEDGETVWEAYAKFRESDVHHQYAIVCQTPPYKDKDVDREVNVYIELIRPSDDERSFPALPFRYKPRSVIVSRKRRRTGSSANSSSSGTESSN

For a further test, the target named is T6, GST-Aq-NF-kB (Amphimedon queenslandica, UniProt A9Y5G7 2-389).
T6 sequence: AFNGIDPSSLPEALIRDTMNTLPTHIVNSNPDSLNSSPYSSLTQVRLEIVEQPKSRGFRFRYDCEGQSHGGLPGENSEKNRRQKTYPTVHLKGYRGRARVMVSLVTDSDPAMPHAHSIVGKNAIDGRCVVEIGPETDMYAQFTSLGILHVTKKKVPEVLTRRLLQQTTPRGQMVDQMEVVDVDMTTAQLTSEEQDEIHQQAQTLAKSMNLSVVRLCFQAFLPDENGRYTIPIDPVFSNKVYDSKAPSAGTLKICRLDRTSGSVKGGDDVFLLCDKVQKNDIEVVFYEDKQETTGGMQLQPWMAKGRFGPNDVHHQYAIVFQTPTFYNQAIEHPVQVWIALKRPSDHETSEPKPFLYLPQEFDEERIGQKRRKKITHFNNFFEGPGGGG

The next test concerns the target GST-Hu-p50 (Homo sapiens, UniProt P19838 7-356).

Where a chain is given by its changes, count along the chain named.

GST-Hu-p50, sequence (P19838 7-356): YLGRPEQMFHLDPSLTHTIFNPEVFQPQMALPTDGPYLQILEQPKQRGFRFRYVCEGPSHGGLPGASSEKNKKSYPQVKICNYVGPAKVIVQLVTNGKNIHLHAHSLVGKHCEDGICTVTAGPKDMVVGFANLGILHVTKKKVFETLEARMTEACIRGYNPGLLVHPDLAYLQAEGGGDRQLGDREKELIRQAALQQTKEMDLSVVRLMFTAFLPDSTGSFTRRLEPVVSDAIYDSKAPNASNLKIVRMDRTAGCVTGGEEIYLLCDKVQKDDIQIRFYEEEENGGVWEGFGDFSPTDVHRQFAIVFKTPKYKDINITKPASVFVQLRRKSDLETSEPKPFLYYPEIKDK

For “CCGATTAACATCAAGGATCCCCCTGATGTTAATCGGGTCTTGATTCGCTTGACGCTGCTG”, the binding signal in the test with GST-Ap-NF-kB RHD was found to be 8.01 z-score; in test [1], 6.51 z-score; in test [2], 6.9 z-score; with GST-Co-NF-kB, 5.03 z-score; with GST-Dm-Relish, 8.82 z-score; with GST-Aq-NF-kB, 6.4 z-score. In addition, the binding signal with GST-Hu-p50 stood at 6.43 z-score.

Consider “CCGATTAACATCAGGGGAATCTATGATGTTAATCGGGTCTTGATTCGCTTGACGCTGCTG”, for which the binding signal with GST-Ap-NF-kB RHD is 8.26 z-score; in test [1], 8.91 z-score; in test [2], 10.6 z-score; with GST-Co-NF-kB, 7.29 z-score; with GST-Dm-Relish it was 5.84 z-score; in the test with GST-Aq-NF-kB, 5.95 z-score. In the test with GST-Hu-p50, this sequence displayed a binding signal of 6.51 z-score.

With “CCGATTAACATCAGGGGGAGTAATGATGTTAATCGGGTCTTGATTCGCTTGACGCTGCTG”, the binding signal was 5.68 z-score with GST-Ap-NF-kB RHD; 4.54 z-score in test [1]; 5.56 z-score in test [2]; 6.83 z-score with GST-Co-NF-kB; 3.45 z-score in the test with GST-Dm-Relish; 4.18 z-score with GST-Aq-NF-kB. In the test with GST-Hu-p50, this sequence showed a binding signal of 5.72 z-score.

Regarding “CCGATTAACATCAAAAGGGGATATGATGTTAATCGGGTCTTGATTCGCTTGACGCTGCTG”, the binding signal in the test with GST-Ap-NF-kB RHD amounted to 4.87 z-score; in test [1], 5.63 z-score; in test [2] it was 7.56 z-score; with GST-Co-NF-kB it was 2.09 z-score; with GST-Dm-Relish it was 2.06 z-score; in the test with GST-Aq-NF-kB, 3.8 z-score. Besides, in the test with GST-Hu-p50, the binding signal was found to be 4.41 z-score.

In the case of “CCGATTAACATCAAAGCTTTCCCTGATGTTAATCGGGTCTTGATTCGCTTGACGCTGCTG”, the binding signal came to 2.54 z-score in the test with GST-Ap-NF-kB RHD; 4.28 z-score in test [1]; 4.2 z-score in test [2]; 3.59 z-score in the test with GST-Co-NF-kB; 1.47 z-score with GST-Dm-Relish; 4.07 z-score with GST-Aq-NF-kB. In addition, the binding signal in the test with GST-Hu-p50 was determined as 3.46 z-score.

With “CCGATTAACATCACGGAAATCCCTGATGTTAATCGGGTCTTGATTCGCTTGACGCTGCTG”, the binding signal with GST-Ap-NF-kB RHD amounted to 4.3 z-score; in test [1] it was 3.8 z-score; in test [2] it was 2.78 z-score; with GST-Co-NF-kB, 1.09 z-score; in the test with GST-Dm-Relish, 6.96 z-score; with GST-Aq-NF-kB, 6.11 z-score. This sequence also gave a binding signal with GST-Hu-p50 of 3.58 z-score.

Take “CCGATTAACATCAAAAGTCCCCATGATGTTAATCGGGTCTTGATTCGCTTGACGCTGCTG”: the binding signal with GST-Ap-NF-kB RHD amounted to 7.92 z-score; in test [1], 7.91 z-score; in test [2], 7.59 z-score; with GST-Co-NF-kB, 3.45 z-score; with GST-Dm-Relish, 8.38 z-score; with GST-Aq-NF-kB, 7.23 z-score. The same sequence registered a binding signal with GST-Hu-p50 of 6.84 z-score.

As for “CCGATTAACATCAGGGGGAGGAATGATGTTAATCGGGTCTTGATTCGCTTGACGCTGCTG”, the binding signal with GST-Ap-NF-kB RHD was determined as 5.2 z-score; in test [1], 4.58 z-score; in test [2] it was 6.46 z-score; with GST-Co-NF-kB it was 7.99 z-score; with GST-Dm-Relish, 2.99 z-score; with GST-Aq-NF-kB, 4.59 z-score. In the test with GST-Hu-p50, this sequence displayed a binding signal of 4.89 z-score.

For “CCGATTAACATCACTAGTCCCCCTGATGTTAATCGGGTCTTGATTCGCTTGACGCTGCTG”, the binding signal in the test with GST-Ap-NF-kB RHD stood at 4.7 z-score; in test [1], 3.39 z-score; in test [2] it was 3.45 z-score; in the test with GST-Co-NF-kB, 3.98 z-score; with GST-Dm-Relish, 2.58 z-score; in the test with GST-Aq-NF-kB, 3.81 z-score. The sequence also had a binding signal in the test with GST-Hu-p50 of 3.46 z-score.

Consider “CCGATTAACATCAGGACATTCCCTGATGTTAATCGGGTCTTGATTCGCTTGACGCTGCTG”, for which the binding signal in the test with GST-Ap-NF-kB RHD was found to be 2.97 z-score; in test [1] it was 4.82 z-score; in test [2] it was 2.96 z-score; in the test with GST-Co-NF-kB, 1.36 z-score; with GST-Dm-Relish it was 3.89 z-score; with GST-Aq-NF-kB, 6.9 z-score. This sequence also yielded a binding signal with GST-Hu-p50 of 3.21 z-score.

For the sequence “CCGATTAACATCAAGTTTTCCCCTGATGTTAATCGGGTCTTGATTCGCTTGACGCTGCTG”, the binding signal with GST-Ap-NF-kB RHD stood at 8.03 z-score; in test [1], 8.76 z-score; in test [2], 11.2 z-score; with GST-Co-NF-kB it was 10.3 z-score; with GST-Dm-Relish it was 6.09 z-score; in the test with GST-Aq-NF-kB it was 6.59 z-score. Moreover, the binding signal in the test with GST-Hu-p50 stood at 6.59 z-score.

On to “CCGATTAACATCAGGGGGAGAACTGATGTTAATCGGGTCTTGATTCGCTTGACGCTGCTG”, for which the binding signal amounted to 6.04 z-score in the test with GST-Ap-NF-kB RHD; 5.02 z-score in test [1]; 6.45 z-score in test [2]; 7.22 z-score with GST-Co-NF-kB; 6.51 z-score with GST-Dm-Relish; 4.8 z-score with GST-Aq-NF-kB. In the test with GST-Hu-p50, this sequence had a binding signal of 5.85 z-score.
